In PubChem BioAssay (Tox21):
Inconclusive results are not listed. Activity calls are given as the source filed them. Unless noted, calls follow the shape of the dose curve; as a rule, active = well fitted curve in the direction sought with a large enough effect in the repeat runs; inconclusive = weak or mixed curves; inactive = no such curve, though single readings can be large; an effect the other way counts as inactive or inconclusive.

Columns and labels:
[1] = qHTS assay to identify small molecule agonists of the peroxisome proliferator-activated receptor delta (PPARd) signaling pathway - cell viability counter screen (AID 743211); also: nearly all actives have a fitted effect of over 55% in size
In short: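 Viability of GeneBLAzer PPARd UAS-bla HEK293H cells was assessed after 17 h compound incubation at 37C, using CellTiter-Glo reagent added after the reporter read and luminescence recorded 30 min later.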

[2] = molecular target: Peroxisome proliferator-activated receptor delta (Homo sapiens) (UniProt Q03181); experiment: qHTS assay to identify small molecule agonists of the peroxisome proliferator-activated receptor delta (PPARd) signaling pathway (AID 743212; calls by dose curve)
Chain of Peroxisome proliferator-activated receptor delta (Homo sapiens) (Q03181 whole entry, looked up): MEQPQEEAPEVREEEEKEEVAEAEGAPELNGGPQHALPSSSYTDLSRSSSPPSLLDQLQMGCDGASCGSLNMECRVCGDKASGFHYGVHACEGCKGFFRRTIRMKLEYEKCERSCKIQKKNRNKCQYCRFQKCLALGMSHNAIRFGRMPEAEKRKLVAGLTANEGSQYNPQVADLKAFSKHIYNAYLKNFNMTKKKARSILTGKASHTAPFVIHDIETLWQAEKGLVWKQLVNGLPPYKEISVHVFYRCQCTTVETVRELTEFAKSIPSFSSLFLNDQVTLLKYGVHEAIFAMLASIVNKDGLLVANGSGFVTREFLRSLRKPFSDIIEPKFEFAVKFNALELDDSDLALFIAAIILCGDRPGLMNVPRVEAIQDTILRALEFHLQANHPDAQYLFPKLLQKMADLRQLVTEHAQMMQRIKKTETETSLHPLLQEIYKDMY
In short: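 Tox21 library screened in GeneBLAzer PPARd UAS-bla HEK293H cells. After compound treatment at 37 C, a FRET-based beta-lactamase substrate was applied for 2 h and fluorescence recorded.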

[3] = qHTS assay to identify small molecule antagonists of the peroxisome proliferator-activated receptor delta (PPARd) signaling pathway - cell viability counter screen (AID 743213); also: nearly all actives have a fitted effect of over 50% in size
In short: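 PPARd-bla HEK293H cells (3000/well) got compound plus 300 nM L165041 agonist for 17 h at 37 C. Viability in the same wells came from CellTiter-Glo luminescence after 30 min at room temperature.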

[4] = molecular target: Peroxisome proliferator-activated receptor delta (Homo sapiens) (UniProt Q03181); experiment: qHTS assay to identify small molecule antagonists of the peroxisome proliferator-activated receptor delta (PPARd) signaling pathway (AID 743215; active = well fitted inhibition curve with a large enough effect in the signal ratio in the repeat runs, not every such curve was filed as active; the % refers to the signal ratio;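 also: cells stimulated with agonist L165041 at 300 nM final during compound exposure; series mostly up to about 62 µM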)
In short: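 Plated HEK293H PPARd-bla cells rested 5 h at 37 C and 5% CO2. Compound, then agonist L165041 at 300 nM final, was added; 17 h at 37 C followed. Substrate loading, 2 h room temperature, fluorescence measured.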

[5] = molecular target: Bile acid receptor (Homo sapiens) (UniProt Q96RI1); experiment: qHTS assay to identify small molecule antagonists of the farnesoid-X-receptor (FXR) signaling pathway (AID 743217; active = well fitted inhibition curve with a large enough effect in the signal ratio in the repeat runs, not every such curve was filed as active; the % refers to the signal ratio)
Chain of Bile acid receptor (Homo sapiens) (Q96RI1 whole entry, looked up): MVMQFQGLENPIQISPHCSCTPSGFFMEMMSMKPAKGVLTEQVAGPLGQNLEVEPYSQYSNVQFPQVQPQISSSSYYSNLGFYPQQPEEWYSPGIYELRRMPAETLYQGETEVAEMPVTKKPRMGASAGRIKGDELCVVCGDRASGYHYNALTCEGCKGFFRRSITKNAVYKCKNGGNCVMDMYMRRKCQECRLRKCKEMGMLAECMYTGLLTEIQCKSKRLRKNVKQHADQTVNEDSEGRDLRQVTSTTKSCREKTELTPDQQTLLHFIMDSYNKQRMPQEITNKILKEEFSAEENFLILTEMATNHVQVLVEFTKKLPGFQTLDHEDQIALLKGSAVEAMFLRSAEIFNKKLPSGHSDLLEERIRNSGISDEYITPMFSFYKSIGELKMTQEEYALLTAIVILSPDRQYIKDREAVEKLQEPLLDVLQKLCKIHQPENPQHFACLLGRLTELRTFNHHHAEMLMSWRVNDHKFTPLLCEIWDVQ
In short: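 Screen of the Tox21 10K library in quantitative HTS format using FXR-UAS-bla HEK 293T reporter cells. Agonist chenodeoxycholic acid, 50 uM final, added with compounds; 16 h incubation at 37 °C; beta-lactamase FRET fluorescence measured.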

[6] = qHTS assay to identify small molecule agonists of the farnesoid-X-receptor (FXR) signaling pathway - cell viability counter screen (AID 743218); also: nearly all actives have a fitted effect of over 45% in size
In short: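 Viability of FXR-bla HEK 293T cells is measured by ATP-based CellTiter-Glo luminescence following 16 h compound treatment at 37 C and a prior 2 h room-temperature beta-lactamase substrate step.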

[7] = molecular target: Bile acid receptor (Homo sapiens) (UniProt Q96RI1); experiment: qHTS assay to identify small molecule agonists of the farnesoid-X-receptor (FXR) signaling pathway (AID 743220; active = well fitted activation curve with a large enough effect in the signal ratio in the repeat runs, not every such curve was filed as active; the % refers to the signal ratio)
In short: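 FXR-UAS-bla HEK 293T cells carrying a UAS-driven beta-lactamase reporter were plated for 5 h at 37C/5% CO2, then exposed to DMSO-dissolved Tox21 10K compounds for 16 h at 37C. A LiveBLAzer B/G FRET substrate was loaded for 2 h at room temperature before fluorescence reading.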

[8] = qHTS assay to identify small molecule antagonists of the farnesoid-X-receptor (FXR) signaling pathway - cell viability counter screen (AID 743221; active = well fitted cell-killing curve with a large enough effect in the repeat runs, not every such curve was filed as active; also: nearly all actives have a fitted effect of over 50% in size)
In short: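 Quantitative HTS of the Tox21 10K library run in parallel with the beta-lactamase reporter read. HEK 293T cells carrying a UAS-driven bla reporter got compound and 50 uM CDCA (final) for 16 h; ATP-based luminescence followed.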

[9] = molecular target: Vitamin D3 receptor (Homo sapiens) (UniProt P11473); experiment: qHTS assay to identify small molecule agonists of the vitamin D receptor (VDR) signaling pathway (AID 743222; calls by dose curve)
Chain of Vitamin D3 receptor (Homo sapiens) (P11473 whole entry, looked up): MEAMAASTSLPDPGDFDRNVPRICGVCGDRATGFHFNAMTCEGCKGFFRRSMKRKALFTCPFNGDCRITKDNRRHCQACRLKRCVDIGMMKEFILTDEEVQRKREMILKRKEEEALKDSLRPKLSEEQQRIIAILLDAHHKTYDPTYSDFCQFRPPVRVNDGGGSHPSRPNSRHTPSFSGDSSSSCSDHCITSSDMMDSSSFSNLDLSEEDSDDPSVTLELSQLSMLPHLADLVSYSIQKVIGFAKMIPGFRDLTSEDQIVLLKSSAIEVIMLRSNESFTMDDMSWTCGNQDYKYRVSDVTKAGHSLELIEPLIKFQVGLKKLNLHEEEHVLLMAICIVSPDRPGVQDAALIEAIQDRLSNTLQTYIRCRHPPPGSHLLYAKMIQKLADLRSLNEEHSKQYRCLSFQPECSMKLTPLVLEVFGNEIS
In short: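 Fluorescence from cleaved LiveBLAzer B/G FRET substrate served as readout. VDR-bla cells had been treated 16 h at 37C with test compounds in DMSO, following a 4 h settling period, and substrate was loaded for 2 h at RT.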

[10] = molecular target: Vitamin D3 receptor (Homo sapiens) (UniProt P11473); experiment: qHTS assay to identify small molecule antagonists of the vitamin D receptor (VDR) signaling pathway (AID 743223; active = well fitted inhibition curve with a large enough effect in the signal ratio in the repeat runs, not every such curve was filed as active; the % refers to the signal ratio)
In short: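 Fluorescence from LiveBLAzer B/G FRET substrate, read after 2 h at room temperature, reflects beta-lactamase reporter activity in VDR-bla cells treated 16 h at 37C with compounds and agonist 1alpha,25-dihydroxyvitamin D3 (3 nM final).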
% is scaled to controls: 0 for no effect and ±100 for the full control effect.

COCCCOCCCOC
inactive: Potency [1] | outcome [2] | Potency [3] | Potency [4] | outcome [5] | Potency [6] | outcome [7] | Potency [8] | outcome [9]

CC/C=C\CCOC(C)=O
inactive: Potency [1] | outcome [2] | Potency [3] | Potency [4] | outcome [5] | Potency [6] | outcome [7] | Potency [8] | outcome [9]

CC(C)CNCC(C)C
inactive: Potency [1] | outcome [2] | Potency [3] | Potency [4] | outcome [5] | Potency [6] | outcome [7] | Potency [8] | outcome [9]

CN1CC(=O)NC1=N
inactive: Potency [1] | outcome [2] | Potency [3] | Potency [4] | outcome [5] | Potency [6] | outcome [7] | Potency [8] | outcome [9] | outcome [10]

CCS(=O)(=O)c1ccc(OC)c(C(=O)OC)c1
inactive: Potency [1] | outcome [2] | Potency [3] | Potency [4] | outcome [5] | Potency [6] | outcome [7] | Potency [8]

CC(=O)N(CC(O)CO)c1c(I)c(C(=O)NCCO)c(I)c(C(=O)NCC(O)CO)c1I (stereo unspecified)
inactive: Potency [1] | outcome [2] | Potency [3] | Potency [4] | outcome [5] | Potency [6] | outcome [7] | Potency [8] | outcome [9] | outcome [10]

N[C@@H](C(=O)N[C@@H]1C(=O)N2C(C(=O)O)=C(Cl)CS[C@H]12)c1ccccc1
inactive: activity change, negative = cytotoxicity [1] 12.6% [at 13.2 µM] | activation [2] 0.732% [at 13.2 µM] | viability change, negative = cytotoxic [3] 10.2% [at 13.7 µM] | ratio activity, negative = inhibition [4] 0.0649% [at 13.7 µM] | activity change, negative = inhibition [5] -0.0054% [at 13.2 µM] | viability change, negative = cytotoxic [6] 3.28% [at 13.2 µM] | activation [7] 0.369% [at 13.2 µM] | activity change, negative = cytotoxicity [8] 6.46% [at 13.2 µM]

Nc1c[n+](N2CCOCC2)no1
inactive: Potency [1] | outcome [2] | Potency [3] | Potency [4] | outcome [5] | Potency [6] | outcome [7] | Potency [8]

CC[N+](C)(C)c1cccc(O)c1
inactive: Potency [1] | outcome [2] | Potency [3] | Potency [4] | outcome [5] | Potency [6] | outcome [7] | Potency [8]

CCC(C)S (stereo unspecified)
inactive: activity change, negative = cytotoxicity [1] 2.23% [at 2.7 µM] | activation [2] -4.14% [at 2.7 µM] | viability change, negative = cytotoxic [3] 4.88% [at 2.83 µM] | ratio activity, negative = inhibition [4] 5.9% [at 2.83 µM] | activity change, negative = inhibition [5] 3.24% [at 2.69 µM] | viability change, negative = cytotoxic [6] 7.12% [at 2.7 µM] | activation [7] -0.872% [at 2.7 µM] | activity change, negative = cytotoxicity [8] 5.23% [at 2.69 µM] | activation [9] 12.2% [at 2.71 µM]

CCc1nccnc1CC
inactive: Potency [1] | outcome [2] | Potency [3] | Potency [4] | Potency [6] | Potency [8] | outcome [10]

Nc1nc2c(ncn2COC(CO)CO)c(=O)[nH]1
inactive: Potency [1] | outcome [2] | Potency [3] | Potency [4] | Potency [6] | Potency [8] | outcome [9] | outcome [10]

CCCN(CCC)CCc1cccc2c1CC(=O)N2
inactive: Potency [1] | outcome [2] | Potency [3] | Potency [4] | Potency [6] | Potency [8]

N=C(N)c1ccc(OCCCOc2ccc(C(=N)N)cc2)cc1
inactive: Potency [1] | outcome [2] | Potency [3] | Potency [4] | Potency [6] | Potency [8] | outcome [9] | outcome [10]

NS(=O)(=O)c1ccc(C(=O)O)cc1
inactive: Potency [1] | outcome [2] | Potency [3] | Potency [4] | outcome [5] | outcome [7] | Potency [8]

OCCCC1CCCCC1
inactive: Potency [1] | outcome [2] | Potency [3] | Potency [4] | Potency [6] | Potency [8]

CCCCCCCCCCCCN(CCCCCCCCCCCC)CCCCCCCCCCCC
inactive: Potency [1] | outcome [2] | Potency [3] | Potency [4] | Potency [6] | Potency [8] | outcome [9] | outcome [10]

CCCCC(CC)COC(=O)c1ccccc1O (stereo unspecified)
inactive: Potency [1] | outcome [2] | Potency [3] | Potency [4] | Potency [6] | Potency [8] | outcome [9]

O=c1n(CCO)c(=O)n(CCO)c(=O)n1CCO
inactive: Potency [1] | outcome [2] | Potency [3] | Potency [4] | outcome [5] | outcome [7] | Potency [8] | outcome [9]

CCCCCCOC(=O)CCCCC(=O)OCCCCCC
inactive: Potency [1] | outcome [2] | Potency [3] | Potency [4] | outcome [5] | outcome [7] | Potency [8] | outcome [9]

COC(=O)CCSCCC(=O)OC
inactive: Potency [1] | outcome [2] | Potency [3] | Potency [4] | outcome [5] | outcome [7] | Potency [8]

COc1c(N2C[C@@H]3CCCN[C@@H]3C2)c(F)cc2c(=O)c(C(=O)O)cn(C3CC3)c12
inactive: Potency [1] | outcome [2] | Potency [3] | Potency [4] | outcome [5] | outcome [7] | Potency [8]

CCSC(=O)N(CC(C)C)CC(C)C
inactive: Potency [1] | outcome [2] | Potency [3] | Potency [4] | Potency [6] | Potency [8]

C=COCC1CCC(CO)CC1 (stereo unspecified)
inactive: Potency [1] | outcome [2] | Potency [3] | Potency [4] | outcome [5] | outcome [7] | Potency [8] | outcome [9]

C[C@@H]1CCN(C(=O)[C@H](CCCN=C(N)N)NS(=O)(=O)c2cccc3c2NC[C@H](C)C3)[C@@H](C(=O)O)C1
inactive: Potency [1] | outcome [2] | Potency [3] | Potency [4] | Potency [6] | Potency [8]

C[N+](C)(C)CC(O)CC(=O)[O-] (stereo unspecified)
inactive: Potency [1] | outcome [2] | Potency [3] | Potency [4] | Potency [6] | Potency [8] | outcome [9] | outcome [10]

CC(=O)OC/C=C(\C)CC/C=C(\C)CCC=C(C)C
inactive: Potency [1] | outcome [2] | Potency [3] | Potency [4] | Potency [6] | Potency [8]

CCC(C)C1CCCCC1=O (stereo unspecified)
inactive: Potency [1] | outcome [2] | Potency [3] | Potency [4] | Potency [6] | Potency [8] | outcome [9]
